Active and inactive are the calls of the source. How the source made its calls: active means hit-call score of the fitted dose curve at least 0.9, where 1 is the maximum; inactive means score below 0.9.
Tests used:
Conditions in all cases: mRNA level, 48 h; actives raise or lower the signal
[1] = read-out: Cyclin D1 (CCND1), CCND1 (gene 595); experiment: LTEA_HepaRG_CCND1: Life Technologies and Expression Analysis (LTEA) Assay for Cyclin D1 (CCND1) using HepaRG (AID 2283451)
Outline: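 Human liver HepaRG line; 48 h dosing, 8 conc. ≤100 uM, 0.5% DMSO; TaqMan qRT-PCR mRNA, 3 housekeeping genes; bidirectional curve fit vs DMSO.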

[2] = read-out: catalase (CAT), CAT (gene 847); experiment: LTEA_HepaRG_CAT: Life Technologies and Expression Analysis (LTEA) Assay for catalase (CAT) using HepaRG (AID 2283452)
Outline: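 Expression of CAT was quantified by TaqMan qRT-PCR with ACTB/GAPDH/POLR2A normalization after 48 h chemical exposure of HepaRG. Eight-point half-log series, top 100 uM, in 0.5% DMSO; gain or loss fitted against vehicle.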

[3] = read-out: flavin-containing dimethylaniline monooxygenases 3 (FMO3), FMO3 (gene 2328); experiment: LTEA_HepaRG_FMO3: Life Technologies and Expression Analysis (LTEA) Assay for flavin-containing dimethylaniline monooxygenases 3 (FMO3) using HepaRG (AID 2283453)
Outline: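 Eight-point concentration-response in serum-free HepaRG cultures (top 100 uM, 0.5% DMSO, 48 h). Read-out: FMO3 mRNA level normalized to three endogenous control genes, fitted bidirectionally versus vehicle.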

[4] = read-out: Cytochrome P450 (CYP1A1), CYP1A1 (gene 1543); experiment: LTEA_HepaRG_CYP1A1: Life Technologies and Expression Analysis (LTEA) Assay for Cytochrome P450 (CYP1A1) using HepaRG (AID 2283454)
Outline: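 Induction of CYP1A1 mRNA in a human hepatic cell line was measured 48 h after dosing, with 1 mM phenobarbital as induction positive control and 0.5% DMSO vehicle as baseline for bidirectional curve fitting.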

[5] = read-out: CFLAR gene, CFLAR (gene 8837); experiment: LTEA_HepaRG_CFLAR: Life Technologies and Expression Analysis (LTEA) Assay for CFLAR gene using HepaRG (AID 2283455)
Outline: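 Transcript level by qRT-PCR (normalized to ACTB, GAPDH and POLR2A) after 48 h chemical exposure of HepaRG cells, top concentration 100 uM with half-log steps, 0.5% DMSO vehicle, duplicates; fitted bidirectionally against DMSO baseline.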

[6] = read-out: Forkhead box O1 (FOXO1), FOXO1 (gene 2308); experiment: LTEA_HepaRG_FOXO1: Life Technologies and Expression Analysis (LTEA) Assay for Forkhead box O1 (FOXO1) using HepaRG (AID 2283456)
Outline: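 FOXO1 transcript quantified by qRT-PCR after 48 h chemical exposure (top 100 uM, half-log steps, 0.5% DMSO) of HepaRG cells, housekeeping-normalized (ACTB/GAPDH/POLR2A). Changes fitted in both directions relative to vehicle.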

[7] = read-out: growth arrest and DNA damage 45 (GADD45A), GADD45A (gene 1647); experiment: LTEA_HepaRG_GADD45A: Life Technologies and Expression Analysis (LTEA) Assay for growth arrest and DNA damage 45 (GADD45A) using HepaRG (AID 2283458)
Outline: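 HepaRG, 48 h exposure, 8 conc. (top 100 uM, half-log steps), 0.5% DMSO vehicle, duplicates. Read-out: qRT-PCR mRNA level, housekeeping-normalized (ACTB/GAPDH/POLR2A). Curves fit bidirectionally vs DMSO baseline.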

[8] = read-out: Forkhead box O3 (FOXO3), FOXO3 (gene 2309); experiment: LTEA_HepaRG_FOXO3: Life Technologies and Expression Analysis (LTEA) Assay for Forkhead box O3 (FOXO3) using HepaRG (AID 2283459)
Outline: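 FOXO3 transcript measured by qRT-PCR (normalized to ACTB, GAPDH, POLR2A) after 48 h exposure of HepaRG cells in serum-free induction medium. Duplicates, eight half-log concentrations up to 100 uM, 0.5% DMSO; gain or loss fitted against DMSO.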

[9] = read-out: ABC Transporter (ABCB1), ABCB1 (gene 5243); experiment: LTEA_HepaRG_ABCB1: Life Technologies and Expression Analysis (LTEA) Assay for ABC Transporter (ABCB1) using HepaRG (AID 2283460)
Outline: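 ABCB1 transcript level measured by TaqMan qRT-PCR against three housekeeping genes after 48 h chemical exposure of differentiated HepaRG cells. Top concentration 100 uM, half-log steps, eight points, 0.5% DMSO vehicle; bidirectional fit relative to DMSO.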

[10] = read-out: growth arrest and DNA damage 45 (GADD45B), GADD45B (gene 4616); experiment: LTEA_HepaRG_GADD45B: Life Technologies and Expression Analysis (LTEA) Assay for growth arrest and DNA damage 45 (GADD45B) using HepaRG (AID 2283461)
Outline: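 Values are bidirectional concentration-response fits against 0.5% DMSO controls. Underlying data: qRT-PCR mRNA levels in human HepaRG liver cells treated 48 h in serum-free induction medium, eight concentrations topping at 100 uM.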

[11] = read-out: ABC Transporter (ABCC3), ABCC3 (gene 8714); experiment: LTEA_HepaRG_ABCC3: Life Technologies and Expression Analysis (LTEA) Assay for ABC Transporter (ABCC3) using HepaRG (AID 2283462)
Outline: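 Differentiated HepaRG liver cells receive test chemicals at eight concentrations (max 100 uM) for 48 h. Expression of ABCC3 is quantified by qRT-PCR against ACTB, GAPDH and POLR2A, and activity is fitted in both directions against the DMSO control.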

[12] = read-out: ABC Transporter (ABCB11), ABCB11 (gene 8647); experiment: LTEA_HepaRG_ABCB11: Life Technologies and Expression Analysis (LTEA) Assay for ABC Transporter (ABCB11) using HepaRG (AID 2283463)
Outline: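 ABCB11 transcript levels quantified by TaqMan qRT-PCR against three housekeeping genes after 48 h chemical exposure of HepaRG cultures. Concentrations up to 100 uM in half-log steps, 0.5% DMSO vehicle; both induction and suppression scored.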

[13] = read-out: Broad substrate specificity ATP-binding cassette transporter ABCG2 (Homo sapiens) (UniProt Q9UNQ0); experiment: LTEA_HepaRG_ABCG2: Life Technologies and Expression Analysis (LTEA) Assay for ABC Transporter (ABCG2) using HepaRG (AID 2283465)
Outline: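 ABCG2 transcript was quantified by TaqMan qRT-PCR against three housekeeping genes in HepaRG cells. Cells were treated in duplicate for 48 h across an 8-point half-log series up to 100 uM, with 0.5% DMSO vehicle. Gain or loss versus DMSO was fit.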

[14] = read-out: ATP-citrate lyase (ACLY), ACLY (gene 47); experiment: LTEA_HepaRG_ACLY: Life Technologies and Expression Analysis (LTEA) Assay for ATP-citrate lyase (ACLY) using HepaRG (AID 2283466)
Outline: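 ACLY mRNA quantified by qRT-PCR on Fluidigm arrays against three housekeeping genes, after 48 h chemical treatment of HepaRG cells (top concentration 100 uM, half-log steps, 0.5% DMSO vehicle). Up- or down-regulation fitted relative to DMSO.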

[15] = read-out: Peroxisomal acyl-coenzyme A oxidase 1 (ACOX1) gene, ACOX1 (gene 51); experiment: LTEA_HepaRG_ACOX1: Life Technologies and Expression Analysis (LTEA) Assay for Peroxisomal acyl-coenzyme A oxidase 1 (ACOX1) gene using HepaRG (AID 2283467)
Outline: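 ACOX1 transcript levels were quantified by TaqMan qRT-PCR against three housekeeping genes after 48 h chemical exposure of differentiated human HepaRG cells. Exposure used eight half-log steps topping at 100 uM, 0.5% DMSO vehicle, in duplicate. Bidirectional curve fits were made relative to DMSO.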

[16] = read-out: Alkaline Phosphatase, Placental (ALPP) gene, ALPP (gene 250); experiment: LTEA_HepaRG_ALPP: Life Technologies and Expression Analysis (LTEA) Assay for Alkaline Phosphatase, Placental (ALPP) gene using HepaRG (AID 2283468)
Outline: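 Expression of ALPP was quantified by qRT-PCR against three housekeeping genes in human HepaRG cultures treated for 48 h with an eight-point concentration series up to 100 uM. Activity in either direction was fitted relative to 0.5% DMSO.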

[17] = read-out: Bcl-2 (BAD) gene, BAD (gene 572); experiment: LTEA_HepaRG_BAD: Life Technologies and Expression Analysis (LTEA) Assay for Bcl-2 (BAD) gene using HepaRG (AID 2283469)
Outline: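 Read-out: qRT-PCR of BAD mRNA, normalized to three housekeeping genes. Human HepaRG cultures got 48 h chemical exposure in 0.5% DMSO, duplicate eight-point half-log series topping at 100 uM. Gain or loss of signal fitted versus DMSO vehicle.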

[18] = read-out: Bcl-2 (BAX) gene, BAX (gene 581); experiment: LTEA_HepaRG_BAX: Life Technologies and Expression Analysis (LTEA) Assay for Bcl-2 (BAX) gene using HepaRG (AID 2283470)
Outline: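 qRT-PCR read-out of BAX mRNA, normalized to three housekeeping genes, after 48 h chemical exposure of human HepaRG cells in serum-free induction medium; eight-point half-log series, top 100 uM, 0.5% DMSO vehicle; bidirectional fit versus DMSO.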

[19] = read-out: ABC Transporter (ABCC2), ABCC2 (gene 1244); experiment: LTEA_HepaRG_ABCC2: Life Technologies and Expression Analysis (LTEA) Assay for ABC Transporter (ABCC2) using HepaRG (AID 2283464)
Outline: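 Gene expression of ABCC2 was determined by qRT-PCR in HepaRG cells exposed 48 h to chemicals (highest 100 uM, half-log dilutions). Activity was fitted in both directions relative to 0.5% DMSO vehicle.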

Measured: AC50

Chain of Broad substrate specificity ATP-binding cassette transporter ABCG2 (Homo sapiens) (Q9UNQ0 whole entry, looked up): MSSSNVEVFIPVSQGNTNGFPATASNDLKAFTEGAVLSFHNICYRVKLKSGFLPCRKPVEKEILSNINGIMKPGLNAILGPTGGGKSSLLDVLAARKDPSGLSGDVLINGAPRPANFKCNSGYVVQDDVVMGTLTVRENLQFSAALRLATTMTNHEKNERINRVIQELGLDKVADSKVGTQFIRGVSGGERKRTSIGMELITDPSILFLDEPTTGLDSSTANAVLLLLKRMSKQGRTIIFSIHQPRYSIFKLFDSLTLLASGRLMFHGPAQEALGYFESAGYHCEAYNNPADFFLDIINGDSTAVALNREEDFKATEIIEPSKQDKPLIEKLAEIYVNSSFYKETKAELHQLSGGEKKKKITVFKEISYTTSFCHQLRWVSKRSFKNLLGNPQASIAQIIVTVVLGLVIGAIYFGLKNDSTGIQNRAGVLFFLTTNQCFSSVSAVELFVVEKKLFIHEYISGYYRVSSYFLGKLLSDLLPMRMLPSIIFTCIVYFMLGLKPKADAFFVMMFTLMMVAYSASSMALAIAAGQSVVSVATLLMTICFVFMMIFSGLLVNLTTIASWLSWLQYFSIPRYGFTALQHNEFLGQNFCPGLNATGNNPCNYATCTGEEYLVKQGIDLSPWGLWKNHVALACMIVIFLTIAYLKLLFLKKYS

O=C(O)CC(O)(CC(=O)O)C(=O)O
active: [4] 50 µM
inactive: [1] | [2] | [3] | [5] | [6] | [7] | [8] | [9] | [10] | [11] | [12] | [13] | [14] | [15] | [16] | [17] | [18]

Cc1occc(=O)c1O
inactive: [1] | [2] | [3] | [5] | [6] | [7] | [8] | [9] | [10] | [11] | [12] | [19] | [13] | [14] | [15] | [16] | [17]

OCC(O)CO
inactive: [1] | [2] | [3] | [4] | [5] | [6] | [7] | [8] | [9] | [10] | [11] | [12] | [19] | [13] | [14] | [15] | [16] | [17] | [18]

O=C(O)CN(CC(=O)O)CC(=O)O
inactive: [1] | [2] | [3] | [5] | [6] | [7] | [8] | [9] | [10] | [11] | [12] | [19] | [13] | [14] | [15] | [16] | [17] | [18]
active: [4] 79.4 µM

CC(C)c1cccc(C(C)C)c1
active: [4] 66.1 µM
inactive: [1] | [2] | [3] | [5] | [6] | [7] | [8] | [9] | [10] | [11] | [19] | [13] | [14] | [15] | [16] | [17] | [18]

O=C1NC(=O)C(c2ccccc2)(c2ccccc2)N1
active: [4] 65.1 µM | [19] 50 µM
inactive: [1] | [2] | [3] | [5] | [6] | [7] | [8] | [9] | [10] | [11] | [12] | [13] | [14] | [15] | [16] | [17] | [18]

CC(=O)O
inactive: [1] | [2] | [3] | [5] | [6] | [7] | [8] | [9] | [10] | [11] | [12] | [19] | [13] | [14] | [15] | [16] | [17] | [18]
active: [4] 72.2 µM

CCCCC(CC)COP(=O)(OCC(CC)CCCC)OCC(CC)CCCC (stereo not given)
inactive: [1] | [2] | [3] | [5] | [6] | [7] | [8] | [10] | [11] | [12] | [19] | [13] | [14] | [15] | [16] | [17] | [18]
active: [4] 25.6 µM | [9] 8.5 µM

C/C=C/C=C/C(=O)O
inactive: [1] | [2] | [3] | [5] | [6] | [8] | [9] | [10] | [11] | [12] | [19] | [13] | [14] | [15] | [16] | [17] | [18]
active: [4] 76.6 µM | [7] 0.246 µM

CCCCc1nc2cccnc2n1Cc1ccc(-c2ccccc2-c2nnn[nH]2)cc1
inactive: [1] | [3] | [5] | [6] | [7] | [8] | [10] | [11] | [14] | [15] | [17] | [18]
active: [4] 50 µM | [9] 50 µM | [12] 89.8 µM | [19] 50 µM | [13] 27.1 µM | [16] 15.5 µM
